SMILES strings stand for the structures. Out of some 52,000 compounds screened, about 4,300 (8.3%) were called active. No stated cut-off is given here; in the data, active means survival mostly below about 52% (no sharp cut-off); inactive means mostly above about 56%. Only a selection was taken, and actives are over-represented in it overall.

The values that follow come from PubChem BioAssay AID463173 (ICCB-Longwood Screening Facility, Harvard Medical School, 2010).

The assay concerns DeltatarO mutant. Description: growth inhibition of S. aureus wild type versus tarO mutant, primary screen, teichoic acid synthesis inhibitors, RN4220, OD600 (AID 463173). The conditions noted are these: OD600, 18 h, stronger effect = lower value, screened at 18.75 µg/mL (by protocol).
As to `COc1ccc(CCNC(=O)c2cc3c(=O)n4cccc(C)c4nc3n2C)cc1`, the survival was 67% (inactive).

As for `COC(=O)c1ccc(C(=O)OC)c(NC(C)=O)c1`, the survival is 73% (inactive).

As for `CC(C)c1ccc2oc(-c3ccc(NC(=O)c4cccc(Br)c4)cc3)nc2c1`, the survival is 44% (active).

With `CCOC(=O)c1cnc2c(C)cc(C)cc2c1Nc1ccc(OCc2ccccc2)cc1`, the survival was 17% (active).

As to `Cc1cccc(-c2cc3nc(-c4ccccc4)cc(=O)n3[nH]2)c1`, the survival was 97% (inactive).

On to `Cc1ccc(Cl)cc1NC(=O)CN1C(=O)C(C)(C)c2cc(S(=O)(=O)N3CCCCC3)ccc21`, for which the survival is 6% (active).

Consider `Cc1cc2nn(-c3ccc(F)cc3)nc2cc1NC(=O)c1cc(Cl)ccc1Cl`, for which the survival was 141% (inactive).

Take `Nc1cnc2cccc3c2c1-c1ccccc1C3=O`: the survival is 86% (inactive).

Regarding `Cc1ccc(OCCCCn2nnc3sc4c(c3c2=O)CCC(C)C4)cc1` (stereo unspecified), the survival is 56% (inactive).

With `CC1=Nc2cc(C(=O)NC3CCCC3)ccc2Sc2ccc(Cl)cc21`, the survival is 77% (inactive).

`Cc1ccc(C)c(N2CCN(S(=O)(=O)c3c(C)nc4sccn4c3=O)CC2)c1`: the survival was 92% (inactive).

On to `Cc1ccc(NC(=O)CSc2nc(C)cc(C)c2C(=O)Nc2cccc(C)c2)cc1`, for which the survival is 49% (inactive).

Regarding `O=C(c1cn(CC(=O)N2CCOCC2)c2ccccc12)C1CC1`, the survival was 90% (inactive).

With `Cc1cccn2c(=O)cc(COc3ccc(NC(=O)COc4ccc(F)cc4)cc3)nc12`, the survival is 89% (inactive).

`Cc1ccc(-c2ccc(=O)n(C(C)C(=O)Nc3ccccc3Cl)n2)cc1C` (stereo unspecified): the survival was 66% (inactive).

For the molecule `O=C(Nc1nnc(S(=O)(=O)N2CCCc3ccccc32)s1)c1ccc(Cl)cc1`, the survival was 15% (active).

Take `Cc1ccc(S(=O)(=O)N(CC(=O)NCCSc2ccc(Cl)cc2)c2cccc(Cl)c2)cc1`: the survival was 112% (inactive).

Take `CC(=O)N1CCc2cc(Br)cc(S(=O)(=O)CCC(=O)NCCc3ccc(Cl)cc3)c21`: the survival was 44% (active).

Consider `Cc1ccc(NC(=O)CSc2nc3nccnc3c(=O)n2CCc2c[nH]c3ccccc23)c(C)c1`, for which the survival was 45% (active).

For `Cc1ccc2oc(-c3ccc(NC(=O)CCC(=O)O)cc3)nc2c1`, the survival was 86% (inactive).

With `COc1ccc(S(=O)(=O)N(C)Cc2nc(-c3cccc(C)c3)no2)cc1`, the survival was 51% (inactive).

`O=C(CO)N/N=C\c1c(F)cccc1Cl`: the survival was 51% (inactive).

With `Nc1ccc(Oc2ccc(C(=O)O)c(C(=O)O)c2)cc1`, the survival was 98% (inactive).

On to `Cc1c(Cl)cccc1NC(=O)CCS(=O)(=O)c1cccc2nsnc12`, for which the survival is 78% (inactive).

With `COc1ccc(-c2cn3c(n2)sc2cc(C(=O)NCC(C)c4ccccc4)ccc23)cc1` (stereo unspecified), the survival is 65% (inactive).

Consider `Cc1ccc(-n2nc(CO)c(C(=O)NCCc3ccccc3)n2)cc1C`, for which the survival was 111% (inactive).

For `Ic1ccc(Nc2nc3nonc3nc2N/N=C\c2ccco2)cc1`, the survival is 53% (inactive).

On to `COc1cccc(-c2ccc3c(N)c(C(=O)c4ccc(Br)cc4)sc3n2)c1`, for which the survival was 28% (active).

Consider `CCCCN(CCCC)CC(O)Cn1cc(/C=C/C(=O)c2ccccc2)c2ccccc21` (stereo unspecified), for which the survival is 5% (active).

On to `CS(=O)(=O)NCc1ccc2c(c1)OCO2`, for which the survival is 92% (inactive).

Regarding `Cc1cc(C)cc(NC(=O)Cn2nnc(C(=O)NCc3ccccc3Cl)c2N)c1`, the survival is 72% (inactive).
